The campaign covered roughly 16,000 compounds. About 2,600 (16%) were called active. Not shown: some 20% with an inconclusive outcome. Not all results are given here. Unmarked numbers belong to inactive results. The call rests on the fitted dose curve; in most records, active means well fitted curve in the direction sought with a large enough effect; inconclusive means small, poorly fitted or top-dose-only effect, or effect the other way; inactive means no such curve, though single readings can be large or run the other way. Peptide text beside a SMILES is read from it. * marks the point of attachment. Boc = CC(C)(C)OC(=O)*

As a reminder, the AC50 is the concentration at which the activity in the assay is half-maximal.
On the % scale 0 is the no-effect control and ±100 the full control effect.

The target of the experiment is Cytochrome P450 2D6 (Homo sapiens) (UniProt P10635). The experiment can be described thus: Cytochrome panel assay with activity outcomes. Particulars: recombinant CYP, pro-luciferin dealkylation, luminescence, p450-cyp2d6; series mostly up to 57.1 µM.
Cytochrome P450 2D6 (Homo sapiens), sequence (P10635 whole entry, looked up): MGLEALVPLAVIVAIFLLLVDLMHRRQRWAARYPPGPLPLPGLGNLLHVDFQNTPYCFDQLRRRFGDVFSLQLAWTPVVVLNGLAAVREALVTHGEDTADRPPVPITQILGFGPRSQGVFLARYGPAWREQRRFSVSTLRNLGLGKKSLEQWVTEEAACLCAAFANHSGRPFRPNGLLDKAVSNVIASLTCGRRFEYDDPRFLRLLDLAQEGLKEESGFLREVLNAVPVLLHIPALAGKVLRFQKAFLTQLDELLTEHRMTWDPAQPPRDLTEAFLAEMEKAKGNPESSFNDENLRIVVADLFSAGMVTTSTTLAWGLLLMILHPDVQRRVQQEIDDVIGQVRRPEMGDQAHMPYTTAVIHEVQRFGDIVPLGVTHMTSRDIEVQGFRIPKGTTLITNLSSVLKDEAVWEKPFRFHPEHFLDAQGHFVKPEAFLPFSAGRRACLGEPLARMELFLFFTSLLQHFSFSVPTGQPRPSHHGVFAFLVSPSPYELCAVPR
With `CCN1CCN(S(=O)(=O)c2ccc(Cl)c(C(=O)Nc3nnc(CC(C)C)s3)c2)CC1`, the AC50 entry was “inactive”.

Consider `O=C(/C=C/c1cccc(Cl)c1)Nc1ccncc1`, for which the AC50 was 7.94 µM (active). For `COCCNc1nc(-c2ccccc2CN(C)C)nc2ccccc12`, the AC50 is 12.6 µM (active). In the case of `CCCOc1ccccc1-c1nc2n[nH]nc2c(=O)[nH]1`, the AC50 result is “inactive”. `CC(=O)NN1C(=O)/C(=C\c2ccc(C)cc2)SC1=S`: the AC50 entry was “inactive”. Still for that read-out and setting: next, `CC(C)c1ccc(Cn2ccc3c4c(N)nc(NC5CC5)nc4ccc32)cc1`: 1 µM (active); `COc1ccccc1CN1CCCC2(CCN(C(=O)c3ccco3)CC2)C1`: 2.51 µM (active); `O=C(c1cnccn1)N1CCC2(CC1)CN(c1cccc(-c3ccccc3)c1)C2`: “inactive”. Same read-out and setting: next, `CCOc1cc(CNc2ccc(OC)cc2)cc(Br)c1OCC(=O)NC(C)(C)C`: “inactive”. On to `COc1ccccc1CNc1cc(-c2ccccc2Cl)ncn1`, for which the AC50 was 12.6 µM (active). Take `CC(=O)Nc1ccc(S(=O)(=O)N=S(C)C)cc1`: the AC50 result was “inactive”. As for `Oc1ccc2ccccc2c1Cc1c(O)ccc2ccccc12`, the activity, negative = inhibition is 3.09% [at 11.4 µM]. Regarding `COCCn1c(=O)c(-c2ccc(Cl)cc2)nc2cncnc21`, the AC50 result is “inactive”.

As to `Cc1cccc(CNc2nc(-c3cccnc3)nc3ccccc23)c1`, the AC50 was 25.1 µM (active). For `O=C(c1cc(C(F)(F)F)cc(C(F)(F)F)c1)N1CCC2(CCCN(Cc3ccncc3)C2)CC1`, the AC50 entry was “inactive”. Regarding `Cc1ccc(C)c(S(=O)(=O)NC(C)C(=O)Nc2ccc(-c3nc4ccccc4s3)cc2)c1` (centres undefined), the AC50 result was “inactive”. `Cc1cc([N+](=O)[O-])nn1Cc1ccccc1F`: the AC50 entry was “inactive”. Regarding `CNCCc1ccccn1`, the AC50 entry is “inactive”. On to `CC(C)(C)N(NC(=O)c1ccccc1)C(=O)c1cccc(C(=O)N(NC(=O)c2ccccc2)C(C)(C)C)c1`, for which the AC50 entry is “inactive”.

With `Cc1ccccc1OC1C(=O)N(Cc2ccc3c(c2)OCO3)C1c1sccc1C` (centres undefined), the AC50 is 8.91 µM (active). For `Cc1cc(NC(=O)c2cccc(F)c2)no1`, the AC50 result is “inactive”. For `c1cncc(CNc2nc(-c3ccoc3)nc3ccccc23)c1`, the concentration at half-maximal activity (AC50) is 5.01 µM (active). For `CCOC(=O)c1sc(=S)n(-c2cccc(C(F)(F)F)c2)c1SC`, the AC50 entry is “inactive”. Take `Cc1cc(CC(=O)O)n(C)c1C(=O)c1ccc(Cl)cc1`: the AC50 entry was “inactive”. For the molecule `CS(=O)(=O)N1CC(C(=O)NC2CC2)Oc2ccc(Cl)cc21` (centres undefined), the AC50 result is “inactive”. With `O=C(c1cc(-c2ccccc2Cl)on1)N1CCN(C(=O)c2ccco2)CC1`, the AC50 entry was “inactive”.

As for `Cc1ccc(C(=O)NC(=S)Nc2cc(C(F)(F)F)ccc2Cl)cc1`, the AC50 entry was “inactive”.

For the molecule `CCOC(=O)Cc1cc(=O)n2[nH]c(C)c(C#N)c2n1`, the AC50 result is “inactive”.

On to `CCc1c(C)c(C#N)c2nc3ccccc3n2c1Nc1c(C)n(C)n(-c2ccccc2)c1=O`, for which the AC50 entry was “inactive”. On to `O=C(c1ccncc1)N1CCC2(CC1)CCN(c1ccccc1)CC2`, for which the AC50 result was “inactive”.

For the molecule `COc1cc(/C=N/NC(=O)c2ccncc2)ccc1OC(=O)c1ccc([N+](=O)[O-])cc1`, the AC50 result is “inactive”. Consider `Cn1cc[nH]c1=S`, for which the activity, negative = inhibition was 6.67% [at 25.6 µM].

`Oc1cc(O)c2c(c1)O[C@H](c1ccc(O)c(O)c1)[C@@H](O)[C@@H]2c1c(O)cc(O)c2c1O[C@@H](c1ccc(O)c(O)c1)[C@H](O)C2`: the activity, negative = inhibition was -5.15% [at 11.4 µM]. In the case of `COc1ccc(C(C(=O)NC2CCCC2)N(C(=O)c2snc(-c3ccc(F)cc3)c2N)c2ccc(F)cc2)cc1` (centres undefined), the AC50 result was “inactive”. Still for that read-out and setting: next, `CCCCCOC(=O)c1c(N)n(CCOC)c2nc3ccccc3nc12`: 25.1 µM (active); `Cc1cccc(Nc2ccccc2C(=O)O)c1C`: “inactive”.

Consider `CCc1ccc(N(C(=O)c2snc(C(N)=O)c2N)C(C(=O)NCCC(C)C)c2c[nH]c3ccccc23)cc1` (centres undefined), for which the AC50 entry is “inactive”. Consider `CC1CCN(S(=O)(=O)c2ccc3c(c2)C(=NO)c2cc(S(=O)(=O)N4CCC(C)CC4)ccc2-3)CC1`, for which the AC50 result was “inactive”. As for `COC(=O)[C@H]1C[C@@H]1[C@H](NC(=O)c1ccccc1)c1ccccc1`, the AC50 entry is “inactive”.

Turning to `CCOc1ccc(NC(=O)c2ccc(Br)o2)c([N+](=O)[O-])c1`, the AC50 entry is “inactive”. As to `CN1CCN(c2ncc3nc(CCc4ccccc4)c(=O)n(Cc4ccc(F)cc4)c3n2)CC1`, the AC50 result was “inactive”. Consider `COC(=O)C1(C)C=C2C(=C(c3ccccc3)C(=O)C2C)CN1` (centres undefined), for which the AC50 result was “inactive”. The same measure, in the same setting: next, `O=S(=O)(N/N=C/c1ccc2c(c1)OCCO2)c1ccc(Cl)cc1`: “inactive”; `O=C(N=NC(=O)c1ccc2c(O)n(C3CCCCC3)c(O)c2c1)c1cccnc1`: “inactive”. With `COc1cc(N)c(Cl)cc1C(=O)CCC1CCN(CCNS(C)(=O)=O)CC1`, the AC50 is 12.6 µM (active). As to `O=C(NCc1ccccc1Cl)c1cnccn1`, the AC50 result is “inactive”. As for `CCOC(=O)c1cc2c(ccn2C)n1CC(=O)N1CCCC(C)C1` (centres undefined), the AC50 entry is “inactive”. On to `COc1ccc(-c2nc(-c3ccccc3)c(-c3cc([N+](=O)[O-])ccc3C)[nH]2)cc1O`, for which the AC50 is 28.2 µM (active). `CN1CCCN(C2C3CC4CC(C3)CC2C4)CC1` (centres undefined): the AC50 result was “inactive”. In the case of `Clc1ccc(-c2cc3ccccc3[nH]2)cc1`, the AC50 result was “inactive”.

For the molecule `CC(C)C(=O)Nc1ccc(C(=O)NNC(=O)C(c2ccccc2)c2ccccc2)cc1`, the AC50 result is “inactive”. As to `CCCCn1cnc2c(c(CC#N)nn2-c2ccccc2)c1=N`, the AC50 is 0.398 µM (active). Same read-out and setting: next, `CCCn1nc2cc(C(=O)NCCCCc3ccccc3)ccc2c1OCC`: 7.94 µM (active). `Cc1cccc(-n2cccc2)c1C#N`: the AC50 result was “inactive”. Same read-out and setting: next, `CC(C)C(NC(=O)OC(C)(C)C)C(=O)N1CCCC1C(=O)NC(Cc1ccccc1)C(N)=O` (stereo not drawn) (Boc-Val-Pro-Phe-NH2; configuration not given here): “inactive”. On to `COc1ccc(C(=O)NCc2cn3ccccc3n2)cc1`, for which the AC50 entry was “inactive”. As for `COCCn1c(=O)c(-c2ccc(OC)cc2)nc2cnc(Nc3cccc(OC)c3)nc21`, the AC50 result was “inactive”. With `Cc1ccc(-n2cc(C(=O)c3ccc4ccccc4c3O)cn2)cc1`, the AC50 entry is “inactive”. On the same count and under the same terms, next, `O=c1cc(CN2CCN(c3ccc(F)cc3)CC2)c2cc3c(cc2o1)CCCC3`: “inactive”; `CCCOc1ccc(C2C(=O)N(C3CCCCC3)CC(=O)N2C2CC2)cc1OC` (centres undefined): “inactive”; `C/C(=N\NC(=O)c1cccc(F)c1)c1ccc(Br)s1`: “inactive”.

Take `Cc1noc(C)c1C(=O)N1CCC2(CCCN(Cc3ccccc3)C2)CC1`: the AC50 result is “inactive”.

Take `Cc1nc2cnc(N(C)C)nc2n(Cc2ccc(F)cc2)c1=O`: the AC50 entry is “inactive”. As to `Cc1cc2c(nc1C)CCCN2C[C@@H](O)CN1CCN(C)CC1`, the activity, negative = inhibition was -5.57% [at 11.4 µM].

The values are drawn from PubChem BioAssay AID1851 (National Center for Advancing Translational Sciences (NCATS), 2009).
